Screens as filed in PubChem BioAssay.
BCR signal inh: chronic active BCR signaling inhibition | ABC-DLBCL IkBa-CBG/CBR reporter, luminescence ratio, 4 h | AID 493014 | actives 0.05% (n = 340,000) | Potency, µM (titrated, usually from 46.1 µM), without a hit: at the top dose activity change, negative = inhibition, hits mostly inhibitors; active = well fitted inhibition curve with a large enough effect in the signal ratio, with a control signal flat, not every such curve was filed as active; inconclusive = small, poorly fitted or top-dose-only effect, or effect the other way, or a change in a side signal; the % refers to the signal ratio;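 also: plate controls were basal doxycycline-induced cells for no effect and cells given 10 µM MG132 for full effect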
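Cell line TMD8 (human ABC DLBCL), stably expressing tet-inducible CBG68-IkBa fusion and CBR; IMDM/0.5% FBS; cpd up to 46 uM; dox induction, 4 h, 37C/5% CO2; dual luminescence; green/red ratio; MG132 control.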
aSyn rescue: rescues yeast growth from alpha-synuclein toxicity; Yeast expressing alpha-synuclein, growth rescue, BacTiter-Glo, 24 h; Potency, µM (titrated, usually from 46.1 µM), for the others: top-dose growth rescue (activation), hits mostly activators; actives 0.14% (n = 370,000); AID 652106; also: % of control where 0% means no effect; nearly all actives have a fitted effect of over 65% in size
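Readout is rescue of growth in alpha-synuclein-expressing yeast, so inhibitors of toxicity appear as activators. Growth after 24 hr at 30 deg C in galactose medium is quantified by luminescence.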
FUS suppressor: FUS proteinopathy suppression in yeast; S. cerevisiae FUS-expressing, growth rescue, OD600, 24 h; Potency, µM (doses to about 76.6 µM), usual class: activators; AID 1347120; actives 0.24% (n = 390,000);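 also: plate controls were DMSO vehicle for no effect and reference control for full effect; nearly all actives have a fitted effect of over 55% in size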
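Cultures pregrown in 2.5% raffinose medium are shifted to minimal medium containing 2% galactose to express toxic FUS. Compounds are tested at several concentrations. After 24hr at 30C, growth is quantified at 600 nm absorbance.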
Abeta rescue: A-beta toxicity reversal in yeast | actives 0.063% (n = 410,000) | Potency, µM (series often up to 46.1 µM), actives largely listed as activators | yeast expressing A-beta42, growth rescue, OD600, 48 h; response scale: 0% DMSO, 100% iron-clioquinol control; also: nearly all actives have a fitted effect of over 55% in size
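Growth rescue measured by 600 nm absorbance after 48 h yeast culture at 30 C with compound. Values normalized between DMSO and an equimolar ferric chloride plus clioquinol control.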
uPA generation: inhibitors of cell surface uPA generation; cell surface uPA generation assay, qHTS; Potency, µM (highest dose often 38.3 µM), for inactives: at the top dose activity change, negative = inhibition, usual class: inhibitors; actives 0.31% (n = 330,000); AID 540303; active = well fitted inhibition curve with a large enough effect; inconclusive = small, poorly fitted or top-dose-only effect; inactive = no such curve, though single readings can be large or run the other way; tested in mouse RAW 264.7 cells; also: % is scaled to controls: 0 for no effect and ±100 for the full control effect; nearly all actives have a fitted effect of over 55% in size
TDP43 rescue: TDP-43 toxicity inhibition in yeast. Potency, µM (doses to about 46.1 µM), without a hit: at the highest dose growth rescue (activation), most hits filed as activators. TDP-43 expressing yeast growth rescue, BacTiter-Glo, 24 h. actives 1.8% (n = 410,000); also: % of control where 0% means no effect; nearly all actives have a fitted effect of over 50% in size
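Cell-based yeast growth screen: TDP-43 expression induced in galactose, inoculum OD600=0.02 after raffinose pregrowth to mid-log. Read-out BacTiter-Glo luminescence at 24 hr, 30 deg C; inhibition of toxicity seen as signal increase.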
Active calls of the source: *; i = inactive; ? = inconclusive; · = not tested or not shown; ! = not active in a repeat; [ ] = remark or other dose. Most compounds without a hit are left out; they make up all but 2.3% or so of the library. Unless noted, calls follow the shape of the dose curve; as a rule, active = well fitted curve in the direction sought with a large enough effect; inconclusive = small, poorly fitted or top-dose-only effect, or another doubt; inactive = no such curve, though single readings can be large; an effect the other way counts as inactive or inconclusive. Potency is read from the fitted curve at half-maximal effect.

SMILES	BCR signal inh	aSyn rescue	FUS suppressor	Abeta rescue	uPA generation	TDP43 rescue
COC(=O)c1ccc(-n2c(C)cc(C(=O)CSc3cccc[n+]3[O-])c2C)cc1	0.3%	?	i	i	?	14.1µM*
COc1ccc(CC(=O)NCCc2csc(-c3ccc(C(F)(F)F)cc3)n2)cc1	·	-4.0%	i	i	·	11.3%
Cc1cccc2sc(NNC(=O)c3ccc4c(c3)OCCO4)nc12	-13.6%	14.3%	i	?	-16.9%	35.5µM*
CC(C)COC(=O)N1CCCC1C(=O)Nc1nccs1 (stereo unspecified)	5.4%	-2.6%	i	i	-0.1%	-15.8%
CCCCN(CC)CCCNC(=O)Cn1nc(Cc2ccncc2)c2ccccc2c1=O	-0.3%	0.2%	i	i	6.9%	-20.7%
O=C(Cc1ccccc1F)c1ccc(O)cc1O	?	-6.3%	i	?	-3.0%	20.7%[9.22 µM]
CCn1ccc(=O)c2cc3c(cc21)OCO3	-11.3%	-4.3%	i	i	-6.4%	15.9%
Cc1oc(-c2ccccc2F)nc1CSCC(=O)NCCc1ccccc1	·	·	i	i	·	5.6%
COc1ccc(-n2c(SCC(=O)Nc3ccc(S(=O)(=O)Nc4nccs4)cc3)nnc2-c2ccccc2)cc1	·	·	10µM*	·	·	·
O=C(Cc1ccccc1)Nc1c(C(=O)c2ccccc2)oc2ccccc12	·	·	i	i	·	15.0%
CN(C(=O)c1oc(=O)c2ccccc2c1-c1ccccc1)c1cccc(Cl)c1	·	·	i	i	·	25.1µM*
O=C(Nc1ccc(C(O)(C(F)(F)F)C(F)(F)F)cc1)c1ccc(F)cc1F	·	·	i	·	·	·
CC(=O)N(C)c1ccc(NC(=S)NC(=O)/C=C/c2ccco2)cc1	?	3.4%	35.5µM*	i	-12.9%	20.9%
COc1ccc(N2C(=O)CC(Sc3nnc(-c4ccccc4)o3)C2=O)cc1 (stereo unspecified)	?	·	i	i	-9.4%	11.2µM*
O=C(c1cc2ccc3cccnc3c2[nH]1)N1CCN(c2ccc(Cl)cc2)CC1	·	·	i	i	·	-6.3%
COc1ccc(/C=N/NC(=S)N[C@H]2CC3CCC2C3)cc1 (stereo partly specified)	?	0.8%	i	?	-1.2%	7.8%
CCOc1ccc(NC(=O)CN(c2ccccc2OCC)S(=O)(=O)c2ccccc2)cc1	·	·	i	i	·	0.0%
CNS(=O)(=O)c1ccc(Cl)nc1	0.6%	-5.0%	i	i	-1.4%	-8.1%
O=C1c2ccccc2C2(c3ccccc3)N1CCN2C(=O)C(Cl)(Cl)Cl (stereo unspecified)	-1.5%	4.9%	i	i	-8.9%	12.6µM*
COc1ccc(C)cc1NC(=O)C1CC1c1ccccc1 (stereo unspecified)	·	-29.4%	i	i	-1.6%	15.8µM*
CCc1nnc(NC(=O)C2CCN(C(=O)NC3CCCCC3)CC2)s1	4.0%	0.8%	i	i	1.7%	11.0%
C=CC[C@H](CC(=O)N(CCO)Cc1ccccc1)C(=O)N[C@H](COC(=O)[C@@H](CC=C)CC(=O)OC(C)(C)C)Cc1ccccc1	-0.3%	-2.2%	7.94µM*	i	1.3%	-15.3%
O=C(Nc1cccc(NC(=O)c2ccc3c(c2)OCO3)c1)c1ccccc1	?	-2.9%	i	i	-0.6%	19.0%
Cc1ccc(NC(=O)Cc2cccs2)cc1Cl	?	1.8%	i	i	2.2%	20µM*
CC(C)(C)n1nnnc1C(c1cccnc1)N1CCN(c2ccccn2)CC1 (stereo unspecified)	-28.6%	9.6%	i	i	1.5%	-5.5%
SMILES	BCR signal inh	aSyn rescue	FUS suppressor	Abeta rescue	uPA generation	TDP43 rescue
O=C(CSc1nc2ccccc2[nH]1)NCc1ccccc1	-15.7%	-1.8%	i	i	10.0%	-27.4%
CSC1(SC2=NCCN2)SC2(NCCN2)S1	·	1.9%	·	i	-11.6%	?
COc1cccc2oc3cc(C#CC4(O)CCCCC4)ccc3c(=O)c12	?	-12.0%	i	i	7.08µM*	-12.6%
CN(C(=O)COC(=O)CN1C(=O)C2CC=CCC2C1=O)c1ccccc1 (stereo unspecified)	0.5%	-1.4%	i	i	2.0%	-9.7%
CSc1nc2ccc(NS(=O)(=O)c3c(Cl)cccc3Cl)cc2s1	?	23.6%	·	i	4.6%	10µM*
C=CCC[C@@H](Cc1ccc(F)cc1)C(=O)OC[C@@H]1CCCN1C(=O)[C@@H](CC=C)CC(=O)N[C@@H](CO)Cc1ccccc1	?	-1.4%	22.4µM*	i	?	12.6µM*
CCOc1ccccc1NC(=O)COn1nnc2ccc(Cl)cc21	?	1.2%	i	i	-0.1%	?
O=C(CSc1nnnn1-c1cccc2c1CCCC2)N1CCCC1	11.1%	3.3%	i	i	-1.4%	20µM*
CCNS(=O)(=O)c1c(C)cc(N2CCCC2=O)cc1C	?	-18.2%	i	i	-6.9%	0.0%
Cc1cc(C)cc(N2CCCn3c2nc2c3c(=O)n(CC(=O)OCc3ccccc3)c(=O)n2C)c1	2.0%	?	i	i	·	-17.5%
CCOC(=O)C(=O)N1CCC(C(=O)OC)CC1	5.5%	1.0%	i	i	-2.1%	-12.1%
O=C(NCc1ccccc1)C1CCN(c2nc(-c3ccc(Br)cc3)cs2)CC1	·	·	i	·	·	·
Cc1ccc(C(=O)NNC(=S)NC(=O)c2ccc(Cl)cc2Cl)cc1	?	1.12µM*	i	i	-4.2%	?
CCc1nn(CCCC(=O)N2CCN(c3cc(Cl)ccc3C)CC2)c(=O)c2cc3occc3n12	·	·	?	i	·	35.5µM*
O=C(CNC(=O)c1ccccc1)OCN1C(=O)c2ccccc2C1=O	·	-3.1%	i	i	3.4%	3.2%
CC(C)c1ccc(NC(=O)CSC2=Nc3ccccc3C3=NC(CC(=O)NCc4cccs4)C(=O)N23)cc1 (stereo unspecified)	?	·	i	12.6µM*	·	?
Cc1ccc(S(=O)(=O)N(C)c2ccc(OC(=O)CN3C(=O)NC(C)(c4ccccc4)C3=O)cc2)cc1C (stereo unspecified)	·	9.8%	?	i	3.4%	-0.5%
Cc1ccc(NC(=S)c2nc3ccccc3[nH]2)c(C)c1	?	-4.5%	i	?	-15.6%	17.8µM*
Cc1nc(Nc2ccccc2)sc1-c1ccccc1	?	-6.5%	·	i	-8.3%	20µM*
CC(OC(=O)c1ccco1)C(=O)NCc1cccs1 (stereo unspecified)	-4.3%	-0.9%	i	i	1.9%	-5.3%
COc1ccc(S(=O)(=O)N2CCC3(CC2)CC(=O)c2ccccc2O3)cc1	0.6%	-1.5%	i	i	0.4%	13.1%
